These results are taken from PubChem BioAssay (NCI).

Structures are written as SMILES. This is part of a sample that, as a whole, favours compounds with a hit. Of some 83,000 tested, about 20% had one in any assay.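 Negative percent growth values reflect cell death: -40 means 40% of the cells present at the start died, and -100 means all died.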 A number with no mark means an inactive call. Active and inactive are the calls of the source. How the source made its calls: active means growth percent below 10; inactive means the rest.

Test systems include SK-MEL-2 melanoma; EKVX NSCLC; SN12C renal; UO-31 renal; ACHN renal; CAKI-1 renal; A498 renal; CCRF-CEM leukemia; MOLT-4 leukemia; TK-10 renal.
Holding throughout (assay): NCI-60 one-dose screen, 48 h (100 = growth as untreated, 0 = no growth, -100 = all killed)
Holding throughout (details): 10 µM unless noted

Take `N=C(N)c1ccc(S(N)(=O)=O)cc1`: the growth was 99.9% in the assay with SK-MEL-2 melanoma; 96.2% in the assay on EKVX NSCLC; 94.5% in the assay with SN12C renal; 72.6% in the assay on UO-31 renal; 108% in the assay with ACHN renal; 92.5% in the assay with CAKI-1 renal. Also, the growth in the assay with A498 renal was 92%; in the assay with CCRF-CEM leukemia, 107%; with MOLT-4 leukemia, 102%.

As for `COC(=O)[C@]12CC[C@@H](C)[C@H](C)[C@@H]1C1=CC[C@@H]3[C@@]4(C)C[C@@H](O)[C@H](O)[C@@](C)(CO)C4=CC[C@@]3(C)[C@]1(C)CC2`, the growth in the assay with SK-MEL-2 melanoma was -36.9% (active); in the assay on EKVX NSCLC, -71.8% (active); with SN12C renal, -71.5% (active); in the assay with UO-31 renal, -48.9% (active); with ACHN renal, -83.7% (active); in the assay with CAKI-1 renal, -10.2% (active). The growth was -94.7% (active) in the assay on A498 renal and -33.6% (active) with CCRF-CEM leukemia.

For the compound `CCCNc1nc(N(C)O)nc(N(C)O)n1`, the growth with SK-MEL-2 melanoma was 74.1%; in the assay on EKVX NSCLC it was 36.9%; in the assay on SN12C renal, 47.1%; in the assay on UO-31 renal, 21.7%; in the assay on ACHN renal, 14.5%; with CAKI-1 renal, 25%. In addition, the values for the growth in the assay with A498 renal, in the assay with CCRF-CEM leukemia and with MOLT-4 leukemia were 22.3%, 6.78% (active) and 14.8%, respectively.

Take `N=c1c(S(=O)(=O)c2ccccc2)cc2c(=O)n3ccccc3nc2n1C1CCCC1`: the growth in the assay with SK-MEL-2 melanoma was 104%; in the assay with EKVX NSCLC it was 78.1%; with SN12C renal, 87.2%; in the assay with UO-31 renal, 50.9%; in the assay with ACHN renal it was 86%; in the assay with CAKI-1 renal it was 64.6%. The growth with A498 renal was -1.39% (active); in the assay with CCRF-CEM leukemia, 93.6%; in the assay with MOLT-4 leukemia it was 82%.

Regarding `CC(=O)Nc1cc(F)cc(C(F)(F)F)c1Cl`, the growth with SK-MEL-2 melanoma is 105%; with EKVX NSCLC it was 98%; in the assay with SN12C renal, 105%; in the assay with UO-31 renal, 92.8%; in the assay with ACHN renal, 99.3%; in the assay on CAKI-1 renal it was 91.5%. For the same compound, the growth was 100% with A498 renal and 105% with MOLT-4 leukemia.

Regarding `Cc1cc(Cl)nc(N(CCCNc2ccnc3cc(Cl)ccc23)Cc2ccco2)n1`, the growth was 39.4% in the assay with SK-MEL-2 melanoma; 24.1% in the assay with EKVX NSCLC; 26.6% in the assay with SN12C renal; 10.9% in the assay with UO-31 renal; 41.7% in the assay on TK-10 renal; 38.1% in the assay on A498 renal. In addition, in the assay with MOLT-4 leukemia, the growth was -1.04% (active).

For `NC1=C(C/C(N)=N\O)C(c2ccccc2Cl)c2c(ccc3ccccc23)O1` (stereo unspecified), the growth in the assay on SK-MEL-2 melanoma is 90.4%; with EKVX NSCLC it was 80.9%; with SN12C renal it was 91.3%; in the assay with UO-31 renal, 58.6%; in the assay on ACHN renal, 83%; with CAKI-1 renal it was 49.5%. The growth in the assay with A498 renal is 96.8%; in the assay on CCRF-CEM leukemia, 79.8%; with MOLT-4 leukemia, 76%.

With `COc1cc2c3c(c4c5ccccc5[nH]c4c2c(OC)c1OC)C(=O)N(O)C3=O`, the growth in the assay on SK-MEL-2 melanoma is 85.6%; in the assay on EKVX NSCLC it was 97.1%; in the assay on SN12C renal, 46.6%; with UO-31 renal, 10%; in the assay on ACHN renal, 20.6%; in the assay with CAKI-1 renal, 36%. In addition, the growth in the assay with A498 renal is -16.8% (active); in the assay with CCRF-CEM leukemia, 18%; with MOLT-4 leukemia it was 1.38% (active).

Take `CN1CCN(CCOc2ccc(-c3cnc4c(-c5ccccc5F)cnn4c3)cc2)CC1`: the growth in the assay on SK-MEL-2 melanoma was 91.9%; in the assay with EKVX NSCLC, 68.4%; in the assay with SN12C renal, 60.7%; in the assay on UO-31 renal, 39.1%; in the assay on TK-10 renal it was 71%; in the assay with CAKI-1 renal it was 45.8%. Besides, the growth with CCRF-CEM leukemia is 5.37% (active); in the assay on MOLT-4 leukemia, -9.43% (active).

Turning to `CCOC(=O)C1OC1(c1ccccc1)c1ccccc1` (stereo unspecified), the growth is 112% in the assay with SK-MEL-2 melanoma; 101% with EKVX NSCLC; 98.7% in the assay on SN12C renal; 88.1% with UO-31 renal; 103% in the assay on ACHN renal; 79.5% with CAKI-1 renal. Further, the results for the growth in the assay with A498 renal, with CCRF-CEM leukemia and in the assay on MOLT-4 leukemia were 106%, 100% and 105%, respectively.

Consider `O=C(NCN1C(=O)c2cccc3cccc(c23)C1=O)N1CCC(Cc2ccccc2)CC1`, for which the growth was 103% in the assay on SK-MEL-2 melanoma; 93.4% in the assay with EKVX NSCLC; 99.2% in the assay on SN12C renal; 72.2% in the assay on UO-31 renal; 101% with ACHN renal; 82.9% in the assay with CAKI-1 renal. Moreover, the growth is -36% (active) in the assay with A498 renal, 79.9% with CCRF-CEM leukemia and 84.7% with MOLT-4 leukemia.

Take `C#Cc1cccc(NC(=O)C2CCCN(C(=O)CCl)C2)c1` (stereo unspecified): the growth in the assay on SK-MEL-2 melanoma is 75.7% [8.25 µM]; with EKVX NSCLC it was 95.7% [8.25 µM]; with SN12C renal, 9.7% [8.25 µM] (active); in the assay on UO-31 renal, -56.7% [8.25 µM] (active); with ACHN renal, -96.3% [8.25 µM] (active); in the assay on CAKI-1 renal it was 33.8% [8.25 µM]. The results for the growth in the assay with A498 renal, with CCRF-CEM leukemia and in the assay on MOLT-4 leukemia were 99.2% [8.25 µM], -25.9% [8.25 µM] (active) and -7.04% [8.25 µM] (active), respectively.

In the case of `COc1ccc(CCN2C(=O)C(C)(C)SC2=S)cc1OC`, the growth with SK-MEL-2 melanoma was 107%; in the assay on EKVX NSCLC it was 94%; in the assay with SN12C renal, 96%; in the assay on UO-31 renal, 88.9%; in the assay with ACHN renal, 104%; in the assay on CAKI-1 renal, 88.1%. Besides, the results for the growth in the assay with A498 renal, in the assay with CCRF-CEM leukemia and in the assay with MOLT-4 leukemia were 99.3%, 92.3% and 101%, respectively.

With `COc1cnc2c(c1)C(=O)c1c-2n(CCCN2CCN(CCO)CC2)c(=O)c2cc([N+](=O)[O-])ccc12`, the growth in the assay on SK-MEL-2 melanoma is 108%; with EKVX NSCLC, 66%; with SN12C renal, 54%; in the assay with UO-31 renal, 36.6%; in the assay with ACHN renal it was 25.1%; with CAKI-1 renal it was 37.8%. In addition, the growth with A498 renal is -5.96% (active); with CCRF-CEM leukemia it was -5.14% (active); in the assay on MOLT-4 leukemia, 0.798% (active).
